The results in this text go back to PubChem BioAssay.

Active and inactive are the calls of the source. Unless noted, no rule for the calls is given here.

The subject of test [1] is XIP peptide (Xip251-270) binding. Kind of test: XIP fragment 251-270 binding compounds – biochemical, small-molecule microarray, fluorescence 635/667 nm, 0.1 µg/mL protein, primary screen (AID 1182). The note with it: fluorescent protein binding, 635 nm, higher = more signal, called active from +8 up or from −8 down.
In a further test the test system is XIP peptide (Xip251-270). Kind of test: compounds binding XIP fragment 251-270 – biochemical, small-molecule microarray, fluorescence 635/667 nm, 0.5 µg/mL protein, primary screen (AID 1183). As to conditions: fluorescence 635 nm, higher = more signal.
Test [2] is described as follows: blood-stage malaria parasite viability loss – strain 3D7, DAPI fluorescence, 100 nL, primary screen (AID 1184).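 Also: parasites grown inside human red blood cells in medium with human serum.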 The note with it: P. falciparum 3D7 growth, 3 d, higher = more signal.
Test [3] deals with Homeobox protein Hox-A13 (Mus musculus) (UniProt Q62424). Kind of test: disruptors of Hoxa13 oligonucleotide interaction – biochemical, fluorescence polarization, labeled oligonucleotide, primary screen (AID 1185). As to conditions: Hoxa13:DNA binding, 15 min, higher = more signal, called active from +8 up or from −8 down. For orientation: In fluorescence polarisation assays a small probe gives low polarisation when free and higher when bound to something large.

Test [4] is described as follows: blockers of DNA damage checkpoint Chk1 activation – imaging, HeLa, hydroxyurea, phospho-Chk1 antibody, percent positive cells, primary screen (AID 1186). As to conditions: hydroxyurea-induced phospho-Chk1 immunofluorescence imaging, higher = more signal.
Test [5] can be described thus: blockers of DNA damage checkpoint Chk1 activation – imaging, HeLa, hydroxyurea, phospho-Chk1 nuclear intensity, primary screen (AID 1187). The note with it: hydroxyurea-induced phospho-Chk1 immunofluorescence imaging, higher = more signal.

Sequence of Homeobox protein Hox-A13 (Mus musculus) (Q62424 whole entry, looked up): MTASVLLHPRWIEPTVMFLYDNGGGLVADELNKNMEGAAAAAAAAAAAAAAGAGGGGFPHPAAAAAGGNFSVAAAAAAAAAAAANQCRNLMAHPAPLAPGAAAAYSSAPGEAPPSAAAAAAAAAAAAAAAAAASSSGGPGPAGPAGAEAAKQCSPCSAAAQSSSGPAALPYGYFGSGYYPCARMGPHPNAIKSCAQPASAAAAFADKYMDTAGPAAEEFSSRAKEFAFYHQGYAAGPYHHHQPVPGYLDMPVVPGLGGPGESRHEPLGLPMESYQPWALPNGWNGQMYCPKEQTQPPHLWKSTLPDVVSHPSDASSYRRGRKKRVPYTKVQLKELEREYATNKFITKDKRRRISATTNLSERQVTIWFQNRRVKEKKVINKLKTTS

For `COc1ccc(NN2C(C(O)c3ccc(OC)c(OCc4ccccc4)c3)C=CC3C(=O)N(C4CCCCC4)C(=O)C32)cc1` (configuration not stated), the values for the composite z-score (in test [1]; in the test with XIP peptide (Xip251-270)) were -0.137 (inactive) and 0.628, respectively. The z-score in test [2] was -1.02; in test [3], -1.81 (inactive); in test [4], -0.487 (inactive); in test [5] it was -0.892 (inactive).

Take `CN1CCC(CCCO)=CC1c1ccc(CN2CCCC2)cc1` (configuration not stated): the composite z-score in test [1] is 0.426 (inactive); in the test with XIP peptide (Xip251-270), 0.506. Also, the z-score is -1.18 in test [2], -2.07 (inactive) in test [3], 0.56 (inactive) in test [4] and 0.903 (inactive) in test [5].

As for `CCCNC(=O)[C@@H]1c2ccccc2C(=O)N(Cc2ccccc2)[C@H]1c1ccc(CO)cc1`, the composite z-score in test [1] is 0.838 (inactive); with XIP peptide (Xip251-270), 0.312. In addition, the z-score is -1.62 in test [2], -2.71 (inactive) in test [3], 0.0089 (inactive) in test [4] and -0.142 (inactive) in test [5].

For the compound `O=C1OCC=C[C@H]2OC34C=CCN(c5ccc6ccccc6c5)C(=O)[C@H]3N(CCCO)C(=O)[C@@H]4[C@@H]12` (some centres not stated), the composite z-score in test [1] is 0.185 (inactive); with XIP peptide (Xip251-270), 1.03. Further, the z-score in test [2] is -1.94; in test [3], -2.03 (inactive); in test [4], -0.114 (inactive); in test [5], -0.226 (inactive).

Consider `CC(C)C[C@@H]1NC(=O)[C@@H]2C[C@H](C(=O)NCCCCCC[N+](C)(C)C)[C@H](c3ccc(O)cc3)N2C1=O`, for which the values for the composite z-score (in test [1]; in the test on XIP peptide (Xip251-270)) were 1.5 (inactive) and 0.535, respectively. The z-score in test [2] was 0.727; in test [3], -2.3 (inactive); in test [4], -0.525 (inactive); in test [5] it was -0.124 (inactive).

With `[N-]=[N+]=Nc1ccccc1[C@H]1OC(c2ccc(OCCCO)cc2)=N[C@@]1(CCS(=O)(=O)c1ccccc1)C(=O)O`, the composite z-score in test [1] is 0.835 (inactive); with XIP peptide (Xip251-270), 0.824. Moreover, the z-score in test [2] is -1.46; in test [3] it was -4.02 (inactive); in test [4] it was 0.189 (inactive); in test [5], 0.222 (inactive).

In the case of `[N-]=[N+]=NCc1ccccc1C[C@@]1(C(=O)N2CCOCC2)N=C(c2ccc(OCCCO)cc2)O[C@@H]1c1ccccc1CN=[N+]=[N-]`, the composite z-score in test [1] was 1.16 (inactive); in the test with XIP peptide (Xip251-270), 0.788. Also, the z-score in test [2] was -2.36; in test [3], 0.223 (inactive); in test [4] it was -0.544 (inactive); in test [5], -0.629 (inactive).

As for `CCOC(=O)C1=CCC(C(C)(C)C)N(S(=O)(=O)c2ccc(C)cc2)C1` (configuration not stated), the results for the composite z-score (in test [1]; in the test with XIP peptide (Xip251-270)) were 0.548 (inactive) and 0.806, respectively. Also, the z-score in test [2] is -0.797; in test [3], -4.56 (inactive); in test [4], -1.42 (inactive); in test [5], -1.98 (inactive).

As to `COc1cc2c(cc1OC)CN(C(=O)[C@@H]1[C@H]3C(=O)O[C@H](c4ccccc4)[C@H](c4ccccc4)N3[C@H](c3ccccc3OCCO)[C@@]13C(=O)Nc1ccc(C#CCNC(N)=O)cc13)CC2`, the results for the composite z-score (in test [1]; with XIP peptide (Xip251-270)) were 0.12 (inactive) and 0.811, respectively. The z-score is -2.17 in test [2], 2.09 (inactive) in test [3], -0.229 (inactive) in test [4] and -0.232 (inactive) in test [5].

`COc1ccc(C#Cc2ccc3c(c2)[C@]2(C(=O)N3)[C@H](c3ccc(O)cc3)N3[C@H](c4ccccc4)[C@H](c4ccccc4)OC(=O)[C@H]3[C@@H]2C(=O)NC[C@H](O)c2ccccc2)cc1`: the figures for the composite z-score (in test [1]; in the test with XIP peptide (Xip251-270)) were 0.265 (inactive) and 0.707, respectively. Moreover, the z-score in test [2] is -1.05; in test [3], -0.173 (inactive); in test [4] it was 0.0646 (inactive); in test [5] it was 0.385 (inactive).

In the case of `C=C[C@H](COC(C)=O)N(Cc1ccc(OC(C)=O)c(OC)c1)S(=O)(=O)c1ccc(Br)cc1`, the composite z-score in test [1] is 0.353 (inactive); in the test on XIP peptide (Xip251-270) it was 0.713. The z-score in test [2] was 0.371; in test [3], -5.58 (inactive); in test [4], -0.245 (inactive); in test [5] it was -0.314 (inactive).

With `CCOC(=O)C1=CCC(c2ccc(C#N)cc2)N(S(=O)(=O)c2ccc(C)cc2)C1` (configuration not stated), the composite z-score is 1.79 (inactive) in test [1] and 0.766 with XIP peptide (Xip251-270). For the same compound, the z-score is -1.33 in test [2], -3.74 (inactive) in test [3], -0.308 (inactive) in test [4] and -1.22 (inactive) in test [5].

Consider `CC(C)C[C@@H]1NC(=O)[C@H]2C[C@@H](C(=O)NCCCCCCNC(=O)CS)[C@@H](c3cccc(OCCO)c3)N2C1=O`, for which the composite z-score in test [1] was 0.821 (inactive); with XIP peptide (Xip251-270), 0.792. The z-score in test [2] is -0.0202; in test [3] it was -2.77 (inactive); in test [4], 0.0162 (inactive); in test [5], 0.12 (inactive).

On to `COCCOC(=O)N1C(=O)[C@@]2(c3cc(C#CCNC(N)=O)ccc31)[C@H](c1ccc(OCCO)cc1)N1[C@H](c3ccccc3)[C@H](c3ccccc3)OC(=O)[C@H]1[C@@H]2C(=O)N1CCc2cc(OC)c(OC)cc2C1`, for which the composite z-score is -0.254 (inactive) in test [1] and 0.229 in the test on XIP peptide (Xip251-270). For the same compound, the z-score in test [2] is -0.605; in test [3], 1.91 (inactive); in test [4], -0.102 (inactive); in test [5] it was 0.15 (inactive).

Turning to `COC(=O)C(CC#Cc1ccc2c(c1)[C@]1(C(=O)N2)[C@H](C(=O)NC[C@H](O)c2ccccc2)[C@H]2C(=O)O[C@H](c3ccccc3)[C@H](c3ccccc3)N2[C@@H]1c1ccc(OCCO)cc1)C(=O)OC`, the composite z-score in test [1] was 0.518 (inactive); with XIP peptide (Xip251-270) it was 0.736. In addition, the z-score in test [2] was -2.15; in test [3], -2.24 (inactive); in test [4], -0.0625 (inactive); in test [5], -0.136 (inactive).

In the case of `C=C(COC)/C(=C/C[C@H](OC(=O)c1ccncc1)c1cccc(OCCO)c1)c1cc(C(=O)OC)ccc1OC`, the composite z-score was 1.46 (inactive) in test [1] and 0.153 in the test on XIP peptide (Xip251-270). The z-score in test [2] is -2.96; in test [3] it was -4.05 (inactive); in test [4], -0.681 (inactive); in test [5] it was -0.764 (inactive).

In the case of `CCN(CC)c1ccc(N2CC=CC34O[C@@H]5/C=C\CCCOC(=O)C5[C@H]3C(=O)N(C(CO)C(C)C)[C@@H]4C2=O)cc1` (some centres not stated), the values for the composite z-score (in test [1]; in the test on XIP peptide (Xip251-270)) were 1.05 (inactive) and 0.559, respectively. The z-score in test [2] is 0.604; in test [3], -6.07 (inactive); in test [4], 0.169 (inactive); in test [5] it was -0.0477 (inactive).
